# Screens from PubChem.
# Cycloheximide cs: Cycloheximide Counterscreen for Small Molecule Inhibitors of Shiga Toxin; cell reporter, cycloheximide protein synthesis inhibition counterscreen; max response, %; 12% of 300,000 active; in the data active means max response mostly above about 13%, no sharp cut-off; inactive means mostly below about 14%; further: read at 38.3 µM for the half of the compounds with a filed dose
# SARS PLpro yeast: qHTS of Yeast-based Assay for SARS-CoV PLP. S. cerevisiae expressing SARS-CoV PLpro, growth rescue. Potency, µM (highest dose often 32.9 µM), actives largely listed as activators. 0.19% of 330,000 active. AID 485353, 2010; calls by dose curve; further: nearly all actives have a fitted effect of over 55% in size
# Pf growth 96h: Primary qHTS for delayed death inhibitors of the malarial parasite plastid, 96 hour incubation; P. falciparum luciferase reporter growth, 96 h; Potency, µM (highest dose often 28.7 µM), most hits filed as inhibitors; 6.9% of 320,000 active; AID 504834, 2011
#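 Compounds incubated with erythrocytes infected by luciferase-expressing P. falciparum (2% hematocrit, 0.05% parasitemia final) for 96 hours, 37 C in 5% CO2. Growth inhibition scored as decreased luciferase luminescence.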
# Pf growth 48h: Primary qHTS for delayed death inhibitors of the malarial parasite plastid, 48 hour incubation. P. falciparum luciferase growth in erythrocytes, 48 h. Potency, µM (doses to about 28.7 µM), usual class: inhibitors. 5.9% of 310,000 active
#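 Read-out is firefly luciferase luminescence from an integrated reporter in P. falciparum, so falling signal marks reduced parasite growth. Infected erythrocytes were at 2% hematocrit and 0.1% parasitemia (final) in Albumax-supplemented RPMI 1640.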
# AMA1-RON2 inh: qHTS for Inhibitors of AMA1-RON; Towards Development of Antimalarial Drug Lead: Primary Screen; Plasmodium falciparum AMA1 (3D7) - RON2 peptide interaction; AlphaScreen AMA1-biotinylated RON2 peptide binding; Potency, µM (doses to about 58.2 µM), most hits filed as inhibitors; 0.2% of 360,000 active; AID 720542, 2013; further: nearly all actives have a fitted effect of over 45% in size
#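 AMA1 (3D7) with his tag at 25 nM final met compounds first, then biotinylated RON2 peptide at 25 nM; detection used donor plus acceptor beads, 10 µg/mL apiece, read by AlphaScreen after 30 min at room temperature.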
# Shiga inhibitor: A qHTS for Small Molecule Inhibitors of Shiga Toxin. Vero cells, Shiga toxin protein synthesis inhibition reporter. inhibition, % at 38.7 µM. 9.2% of 290,000 active. AID 2315, 2010; in the data active means inhibition mostly above about 28%, no sharp cut-off; inactive means mostly below about 43%
# A number is an active result; - = inactive; ? = inconclusive; . = not tested or not shown; [ ] = dose if it differs, or a comment. An excerpt weighted towards active compounds, which were near 19% of everything screened. Unless noted, the call rests on the fitted dose curve; in most records, active means well fitted curve in the direction sought with a large enough effect; inconclusive means small, poorly fitted or top-dose-only effect, or another doubt; inactive means no such curve, though single readings can be large; an effect the other way counts as inactive or inconclusive.
SMILES,Cycloheximide cs,SARS PLpro yeast,Pf growth 96h,Pf growth 48h,AMA1-RON2 inh,Shiga inhibitor
COc1ccc(C(C)NC(=O)c2ccncc2)cc1 (stereo not drawn),-,-,?,-,-,-
COC(=O)/C=C1/S/C(=N/NC(=O)c2ccccc2OC)NC1=O,-,?,12µM,?,-,-
O=C(O)CNC(=O)/C(=C\c1ccco1)NC(=O)c1ccco1,-,-,-,-,-,-
CC(=O)N1CCN(C(=S)NCCc2ccccc2)CC1,-,-,-,-,-,-
CCN(CC)S(=O)(=O)c1ccc(NC(=O)CN(c2ccc(OC)cc2OC)S(C)(=O)=O)cc1,-,-,-,9.3µM,-,-
CC(=O)N1CCc2cc(NC(=O)C3(C)CCN3Cc3ccccc3Cl)ccc21 (stereo not drawn),.,.,.,.,-,.
CC(=O)Nc1ccc(Nc2nc(-c3sc(NC(C)=O)nc3C)cs2)cc1,-,-,?,?,-,-
COCc1cc(=O)[nH]c(-c2ccccc2)n1,-,-,-[5.75 µM],-,-,-
CN(C)S(=O)(=O)c1cccc(-c2cn3cc(Cl)ccc3n2)c1,28,-,-,.,-,-
CCOc1ccccc1OCC(=O)Nc1ccc(OC)c(S(=O)(=O)N2CCCCC2)c1,.,-,11.7µM,?,-,.
CCn1cc(C2=NC(CCSC)CO2)c2ccccc21 (stereo not drawn),18.0,-,-,-,-,-
COC(=O)CN(C(=O)CSc1nnc(-c2cccc(OC)c2)o1)c1ccc(OC)cc1,-,-,-,-,-,-
COc1cccc(C(=O)NCCS(=O)(=O)N2CCC(C)CC2)c1,.,-,-,-,-,.
COc1ccc(NC(=O)CN(C)C(=O)C2(c3ccccc3)CCCC2)cc1,.,-,.,.,-,.
O=C(Cc1cccs1)NCc1ccc(Cl)cc1,15,-,-,-,-,-
O=C(NCc1cccnc1)c1cc(-c2ccco2)on1,43.9,-,-,-,-,75.0
Nc1cccc2c(=O)c3ccccc3[nH]c12,-,-,1.9µM,1.9µM,-,-
Cc1ccc(C(=O)NCc2ccco2)cc1S(=O)(=O)Nc1cccc(Cl)c1,-,-,-,.,-,-
CN(C)/N=C/C=C1\CC/C(=C\c2ccc(Br)cc2)C1=O,-,-,-,.,-,-
Cc1ccc(C)c(OCCC(=O)OCC(=O)Nc2ccc(Cl)cn2)c1,.,-,-,?,-,.
COc1cccc(C(=O)COc2ccc3ccc(=O)oc3c2)c1,-,-,-,-,-,-
C[C@H](NC(=O)c1nc[nH]c1C(=O)N(C)Cc1ccccc1)c1ccccc1,.,-,-,-,-,.
CCOc1ccc(N2C=Nc3ccc(OCC)cc3C2)cc1,14.0,-,?,?,-,48.2
Cc1cc(C)cc(NC(=S)N2CC(C)OC(C)C2)c1 (stereo not drawn),-,-,2.1µM,-,-,-
O=S(=O)(Nc1ccc(-c2cnco2)cc1)c1ccccc1,-,-,?,-,-,-
SMILES,Cycloheximide cs,SARS PLpro yeast,Pf growth 96h,Pf growth 48h,AMA1-RON2 inh,Shiga inhibitor
CC1CN(S(=O)(=O)c2cccc(C(=O)Nc3ccccc3N3CCCCC3)c2)CC(C)O1 (stereo not drawn),.,-,?,12µM,-,.
Cc1ccc(SC[C@H](c2ccccc2)N2CCN(CCc3ccccc3)CCC2=O)cc1,33.3,-,?,?,?,58.5
COc1ccc(N2C(=O)C(CC(N)=O)N(NC(=O)CCc3ccccc3)C2=O)cc1 (stereo not drawn),-,-,?,-[5.75 µM],-,-
CCOC(=O)c1c(C)[nH]c(C)c1S(=O)(=O)N(C)CC(=O)NCc1cccc(C)c1,-,-,5.9µM,?,-,-
COc1cc(/C=C(\C#N)c2nc3ccccc3s2)ccc1OCC(=O)Nc1ccccc1,-,-,-,?,-,-
COc1ccccc1OCc1cc(C(=O)N(C)CCC2CCCCO2)no1 (stereo not drawn),59,-,?,-,-,126
O=c1c2ccccc2ncn1CCCOc1ccccc1[N+](=O)[O-],26,-,-,-,-,82
COc1ccccc1NS(=O)(=O)c1cc(NC(=O)C2CC2)ccc1N1CCOCC1,-,-,12µM,?,.,-
Nc1c(-c2cccs2)cnn1-c1nc(-c2ccc(F)cc2)cs1,16.9,-,-,-,-,43.7
Cc1ccc(N2C(=O)N3[C@H]4c5ccccc5OC[C@@H]4[C@@H](c4ccccc4)[C@@]3(C)C2=O)cc1,-,-,8.3µM,?,-,-
CN(CC1COCCO1)C(=O)c1cc(COc2c(F)cccc2F)on1 (stereo not drawn),27,-,-,-,-,53
O=C(Nc1ccc(Cl)c(Cl)c1)c1ccc(Cl)c(Cl)c1,50.3,-,-,-,-,88.7
Cc1ccc(N=Cc2ccc[nH]2)c(O)c1,44,-,?,-,-,98
Nc1nc(SCC(=O)NCC2CCCO2)[nH]c(=O)c1NC(=O)c1ccco1 (stereo not drawn),-,-,-,-,-,-
COc1ccccc1-c1noc(-c2ccncc2)n1,27,-,.,-,-,64
CCC(C)(C)NC(=O)CN(C(=O)CNS(=O)(=O)c1ccc(C)cc1)c1ccc2c(c1)OCCO2,-,-,.,6.6µM,-,-
COc1ccc(-c2[nH]c(-c3ccc(C(=O)O)cc3)nc2-c2ccccc2)cc1,-,-,-,-,-,-
COc1ccc(Cn2nnc3c(=O)[nH]c(C(=O)NCCc4ccc(F)cc4)nc32)cc1OC,-,-,?,-,-,-
CCOc1ccc(OCCSc2nc3ccccc3[nH]2)cc1,-,-,?,-,-,-
COc1cc(C(=O)OC(C)c2ccc(F)cc2)ccc1OCC(=O)N1CCOCC1 (stereo not drawn),.,-,?,?,-,.
COc1ccccc1N1CCN(Cc2cc3c(cc2O)OCO3)CC1,-,-,-,14.7µM,-,-
NNc1nc(-c2ccccc2Cl)nc2ccccc12,-,-,-,-,-,.
COC(=O)c1sccc1N/N=C/c1cccc(OC)c1O,19,-,-,-,-,-
COc1cc(NC(=O)COc2cc3oc(=O)cc(C)c3cc2Cl)cc(OC)c1OC,-,-,-,-,-,-
CC(=O)c1ccc(NC(=O)COC(=O)CCC2CCCC2)cc1,.,-,.,.,-,.
Cc1ccc(NC(=O)COc2ccccc2CNC(C)(C)CC(C)(C)C)cc1,-,-,.,7.38µM,-,-
CCCCCCn1c(SCCCC)nc2c1c(=O)[nH]c(=O)n2C,-,-,3.3µM,?,-,-
